Assay results reported in PubChem BioAssay AID1578 (Sanford-Burnham Center for Chemical Genomics, 2009).
Screen size: about 290,000 compounds; about 3,000 (1%) were called active. No stated cut-off is given here; in the data, active means inhibition mostly above about 36% (no sharp cut-off); inactive means mostly below about 34%. This excerpt belongs to a sample that is enriched for actives.

assay: inhibition of NOD1-driven NF-kB reporter – cell-based, luminescence, uHTS, primary screen (AID 1578); conditions: NOD1-driven NF-kB luciferase reporter cells, at 4 µM, stronger effect = higher value;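 further: HEK-293T reporter cells stimulated with the NOD1 agonist gamma-tri-DAP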

SMILES	inhibition
O=C(NCCCCc1ccccc1)Nc1ccc(F)cc1	-30.8% (inactive)
COC(=O)c1cn(-c2ccccc2)nc1-c1ccc(OC)cc1	47.5% (active)
Cc1cc(Cl)ccc1NC(=O)CCCN1C(=O)CCC1=O	1.3% (inactive)
COc1ccc(-c2oc(NC(C)=O)c(C#N)c2-c2ccc(OC)cc2)cc1	11.7% (inactive)
CCN(CC)C1CCN(C(=O)CCn2nnnc2CN2CCOCC2)C1 (centres undefined)	-54.3% (inactive)
CC(c1ccccc1)n1c(N2CCNCC2)nc2c1c(=O)[nH]c(=O)n2C (centres undefined)	-36.1% (inactive)
CCCCCCCN(C(=O)CCl)c1ccccc1C	27.2% (inactive)
COc1cc(S(=O)(=O)NCc2ccc3c(c2)OCO3)ccc1Cl	-0.2% (inactive)
Cc1ccc(S(=O)(=O)NC(C)C(=O)Nc2ccc3c(c2)OCO3)cc1 (centres undefined)	-7.4% (inactive)
CC(=O)OC1CCC(OC(C)=O)c2c1n([O-])c(C)c(C)[n+]2=O (centres undefined)	79.5% (active)
CCN(C(=O)COC(=O)c1cccnc1Nc1ccccc1F)C1CCS(=O)(=O)C1 (centres undefined)	-22.9% (inactive)
CCOC(=O)c1cnn(-c2ccc(C(F)(F)F)cn2)c1N	-92.9% (inactive)
COc1ccc(OCc2cc(C(=O)N(C)Cc3nnc(C)o3)no2)c(Cl)c1	-5.8% (inactive)
CCOC(=O)/C(=C\c1cccnc1)C(=O)c1cc(C(C)=O)c(Nc2ccccc2)s1	102% (active)
CCOC(=O)c1ccc(N=c2sc(C(=O)OC)cc(=O)n2Cc2ccc3c(c2)OCO3)cc1	22.1% (inactive)
N#Cc1c(-c2ccccc2)cc(-c2ccccc2)nc1SCCC(=O)O	3.1% (inactive)
COc1ccc(C(=O)/C=C/C(=O)N(Cc2ccc(F)cc2)C(C(=O)NC2CCCCC2)c2ccncc2)c(O)c1 (centres undefined)	-6.1% (inactive)
O=C(c1ccc(Cl)c([N+](=O)[O-])c1)N1CCN(c2ccccn2)CC1	-1.9% (inactive)
COc1cc(OC)cc(-c2nnc(SCC(=O)N(Cc3ccccc3)C(C)(C)C)o2)c1	14.6% (inactive)
COc1cc(/C=C/c2ccc3c(Br)cc(Br)c(O)c3n2)ccc1O	79.9% (active)
COc1ccc(S(=O)(=O)Nc2cccc(S(=O)(=O)N3CCCCCC3)c2)cc1	-27% (inactive)
CCc1ccn2cc(-c3cc(-c4ccccc4)no3)nc2c1	45.6% (active)
CC(=O)Nc1ccc(S(=O)(=O)N2CCN(c3ncccn3)CC2)cc1	-2% (inactive)
NS(=O)(=O)c1ccc(CNC(=O)c2cccnc2Cl)cc1	-10.3% (inactive)
CCOC(=O)C1=C(COC(=O)/C=C/c2ccccc2Cl)NC(=O)NC1C (centres undefined)	-17.4% (inactive)

SMILES	inhibition
C=CCn1c(COc2ccccc2-c2ccccc2)nnc1SCC(=O)NC(=O)NCc1ccco1	-0.2% (inactive)
CCc1ccc(-c2csc(NC(=O)C3=NN(c4ccccc4)C(=O)CC3)n2)cc1	51.4% (inactive)
Cc1ccc(N=Cc2nc(-c3ccc(C)cc3)oc2O)cc1	21.9% (inactive)
COc1ccc2c(CC(=O)Nc3ccccc3N3CCOCC3)coc2c1	16.3% (inactive)
CCOC(=O)N/N=C/c1cn(CCCOc2ccccc2)c2ccccc12	79.6% (active)
COc1ccc(C(=O)N/C(=C\c2cn(S(=O)(=O)N(C)C)c3ccccc23)C(=O)N2CCOCC2)cc1	-6.8% (inactive)
O=C(CNc1ccccc1)N/N=C/c1c(O)ccc2ccccc12	-10.9% (inactive)
Cc1ccccc1C(=O)NC(=S)N(CCO)Cc1ccccc1	-10.6% (inactive)
COc1ccc(CCC(=O)NC(C)C)cc1	-11.1% (inactive)
Cc1ccc(C2=NN(C(=O)CCl)C(c3ccco3)C2)o1 (centres undefined)	-45.6% (inactive)
CCC(=O)Nc1nc2ccccc2n1Cc1ccc(C)cc1	31.5% (inactive)
O=C(O)/C=C\C(=O)NNC(=O)c1cc(-c2ccccc2)n[nH]1	-10% (inactive)
OCCC1CN(Cc2cccc(-c3ccco3)c2)CCN1Cc1ccsc1 (centres undefined)	-17.2% (inactive)
CCOc1ccccc1C(=O)N/N=C/c1ccoc1	-17.7% (inactive)
NC1=NC(=O)/C(=C\c2cccnc2)S1	53.6% (active)
O=C(CCCOc1ccccc1)Nc1nncs1	2.6% (inactive)
Nc1nc(COc2ccccc2C=O)nc(Nc2ccccc2)n1	-7.7% (inactive)
CCN1C=C(Cc2ccccc2C)C2=C(C1)C(c1ccccc1C)C(C#N)=C(N)O2 (centres undefined)	71.8% (active)
CN1CCN(c2nc(-c3cccc([N+](=O)[O-])c3)nc3ccccc23)CC1	-0.7% (inactive)
Cc1sc2ncnc(SCC(=O)Nc3nc(-c4ccc(F)c(F)c4)cs3)c2c1C	-40.3% (inactive)
CCOC(=O)C(C)NC(=O)c1cn(-c2ccc(OC)cc2)c(=O)c2ccccc12 (centres undefined)	1.9% (inactive)
Cc1cc(Sc2nnc(N)s2)c2ccccc2n1	53.2% (active)
Cc1ccc(C(=O)c2ccc(O)cc2)cc1C	-29.5% (inactive)
O=C1c2ccccc2-c2c1cccc2C(=O)N1CCCCC1	-12.6% (inactive)
O=C1CCC(c2ccccc2)N1C(=O)c1cccnc1 (centres undefined)	-12.6% (inactive)

SMILES	inhibition
O=C(c1ccc(Br)cc1)C1CCc2occc2C1=O (centres undefined)	-29.8% (inactive)
O=C(c1cc2ccccc2oc1=O)N(c1ccccc1)C1C=CS(=O)(=O)C1 (centres undefined)	5.4% (inactive)
O=C(NCc1ccccc1)C1CCC1	-29% (inactive)
CCNC(=S)Nc1cccc(F)c1C	-29.3% (inactive)
Cc1ccc(N(C(C)C(=O)Nc2cccc(N(C)S(C)(=O)=O)c2)S(C)(=O)=O)cc1 (centres undefined)	-21.2% (inactive)
O=C1C=C(NC2=CC3OC(c4ccccc4)OCC3OC2=O)CCC1 (centres undefined)	-24.3% (inactive)
Cc1ccc(NC(=O)CCn2cnc3cc(C)c(C)cc32)cc1	-8.2% (inactive)
O=C(NCc1ccccc1OC(F)(F)F)C1CCC(=O)N(CCc2ccccn2)C1 (centres undefined)	-25.8% (inactive)
Cc1sc2nc(NCCO)[nH]c(=O)c2c1C	-16% (inactive)
O=C(O)CSc1nnc(-c2ccc3c(c2)OCO3)o1	4.3% (inactive)
COc1ccc(C2=NN(S(C)(=O)=O)C(c3cccs3)C2)cc1 (centres undefined)	-16.2% (inactive)
COc1cc(O)cc2cc3c(c(O)c12)C(=O)CC(C)(O)O3 (centres undefined)	51.8% (active)
COc1ccc(/C(C)=N/NC(=O)c2nnn(-c3nonc3N)c2CN(C)c2ccccc2)cc1	-7.2% (inactive)
Clc1cccc(Nc2ncnc3ccc(Br)cc23)c1	11.7% (inactive)
CCn1c(C)nc2cc(NC(=O)Nc3cccc(C(C)=O)c3)ccc21	27.9% (active)
FC(F)(F)COc1nc(N2CCOCC2)nc(N(c2ccccc2)c2ccccc2)n1	-30.9% (inactive)
COc1ccc(N2CCN(C(CNC(=O)C(=O)NCc3ccc4c(c3)OCO4)c3ccco3)CC2)cc1 (centres undefined)	-7.2% (inactive)
COc1ccc2ccccc2c1/C=N\NC(=O)c1ccc(C)s1	-3.2% (inactive)
Nn1cc(-c2ccccc2)nc1SCC(=O)NCC1CCCO1 (centres undefined)	-25.8% (inactive)
NC(=O)COc1ccc(/C=N\NC(=O)c2ccc(-c3ccccc3)cc2)cc1	2.5% (inactive)
O=C(c1cccc(F)c1)N1C2C=CC(C2)C1(C(F)(F)F)C(F)(F)F (centres undefined)	23% (inactive)
CCC/C(O)=C1\C(=O)CCCC1=NCCc1c(C)[nH]c2ccc(OC)cc12	65.4% (active)
CCN(CC)S(=O)(=O)c1cc([N+](=O)[O-])ccc1NNC(=O)Nc1ccc(Cl)c(Cl)c1	83.8% (active)
C=CCNC(=O)CN(c1ccc(F)c(Cl)c1)S(C)(=O)=O	-17.3% (inactive)
COc1ccc2nc(C)cc(Sc3nc4ccccc4s3)c2c1	47.7% (active)

SMILES	inhibition
COc1ccc(OCc2cccc(C(=O)NN)c2)cc1	38.9% (inactive)
C(=N\n1cnnc1)/C1CCCCC1	-17.3% (inactive)
O=C(O)C(=O)/C(=C\c1cccc2ccccc12)c1ccc2ccccc2n1	2.3% (inactive)
COc1ccc(Nc2ncnc3ccc([N+](=O)[O-])cc23)c(OC)c1	7% (inactive)
Cc1cc(NC(=O)Nc2cccc(C(F)(F)F)c2)no1	-7.7% (inactive)
CCCCn1c(NC(=O)CC)c(C#N)c2nc3ccccc3nc21	-7.1% (inactive)
COc1cccc(C2CC(c3cccs3)=NN2S(C)(=O)=O)c1OC (centres undefined)	-30.3% (inactive)
Cc1onc(-c2c(Cl)cccc2Cl)c1C(=O)N/N=C(\N)COc1ccc(Cl)cc1	71.9% (active)
O=C(CN1C(=O)C2CC=CCC2C1=O)NC1CCCCC1 (centres undefined)	-35.5% (inactive)
COc1ccc(NC(=O)CCNS(=O)(=O)c2cccc3nsnc23)cc1	-14.3% (inactive)
Cc1ccc(N2CC(C(=O)NC3CC3)CC2=O)cc1 (centres undefined)	17.9% (inactive)
CN(CCCC(=O)N1CCCC(C(N)=O)C1)S(=O)(=O)c1ccc(F)cc1 (centres undefined)	-19.1% (inactive)
CC1(C(=O)NNC(=O)c2cccc([N+](=O)[O-])c2)CC1(Br)Br (centres undefined)	-8.9% (inactive)
O=C(CCN1C(=O)/C(=C\c2cccs2)SC1=S)Nc1ccccn1	-42% (inactive)
CCOc1ccccc1NC(=O)c1sc2ncn(CC(=O)N3CCOCC3)c(=O)c2c1C	1.5% (inactive)
O=C(O)c1ccc2c(=O)n3c(nc2c1)/C(=C/c1ccccc1Br)CC3	-85.4% (inactive)
CCCCN(c1ccccc1)c1ncnc2nc[nH]c12	36.9% (inactive)
CCNc1nc(NC(C)C)nc(Oc2ccc(OCCOc3ccc(C)cc3)nn2)n1	-39.7% (inactive)
CCN(CC)C(=O)Cn1cc(C(=O)C(=O)N(CC)C2CCCCC2)c2ccccc21	-4.6% (inactive)
CSc1nc(C)cc(OCCNS(=O)(=O)c2cc(C)ccc2C)n1	-15% (inactive)
O=C(O)c1cc(N/N=C/c2ccc3c(c2)OCO3)ccc1Cl	-59.6% (inactive)
Cc1ccc2nc(NCC(=O)NN)nc(-c3ccccc3)c2c1	-11.2% (inactive)
CCCCCn1c(N)c(C#N)c2nc3ccccc3nc21	8.5% (inactive)
CC(C)c1ccc(NC2CCCN(C(=O)c3cccc(N4CCNC4=O)c3)C2)cc1 (centres undefined)	30.5% (inactive)
